Several values for one entry are separate records, joined by “and”; a condition that tells them apart may be missing. Equal entries are not always repeated. Results filed as inconclusive are left out. Where a call stands in place of a potency, no number is given. Activity calls are given as the source filed them. The call rests on the fitted dose curve; in most records, active means well fitted curve in the direction sought with a large enough effect; inconclusive means small, poorly fitted or top-dose-only effect, or another doubt; inactive means no such curve, though single readings can be large; an effect the other way counts as inactive or inconclusive.

Drawing on PubChem BioAssay (NCATS), this text covers Potency and outcome for 32 molecules.

Chain of Calcium and integrin-binding protein 1 (Homo sapiens) (Q99828 whole entry, looked up): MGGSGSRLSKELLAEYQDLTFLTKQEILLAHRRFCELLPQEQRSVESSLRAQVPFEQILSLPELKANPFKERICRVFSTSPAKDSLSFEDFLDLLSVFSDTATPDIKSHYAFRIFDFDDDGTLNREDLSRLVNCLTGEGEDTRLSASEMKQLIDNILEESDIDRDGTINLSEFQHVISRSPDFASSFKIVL
Chain of Single-stranded DNA cytosine deaminase (Homo sapiens) (Q9GZX7 whole entry, looked up): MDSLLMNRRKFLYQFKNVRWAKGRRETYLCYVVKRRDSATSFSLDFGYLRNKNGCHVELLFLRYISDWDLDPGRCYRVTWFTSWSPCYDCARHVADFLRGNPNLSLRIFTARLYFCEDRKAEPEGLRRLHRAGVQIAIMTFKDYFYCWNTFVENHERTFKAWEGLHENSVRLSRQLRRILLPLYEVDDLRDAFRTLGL

The target in the first test is Single-stranded DNA cytosine deaminase (Homo sapiens) (UniProt Q9GZX7). Nature of the test: Validation qHTS assay for inhibitors of Activation Induced Cytidine Deaminase (AID): AID signal (AID 1347429). Further: potency means the concentration at half of the fitted maximal effect. The settings on record: Recombinant AID, FRET ssDNA deamination with UDG, fluorescence; series mostly up to 115 µM. Put shortly:
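AID+UDG coupled FRET deamination; cpds up to 114 uM final; DJC20/DJC23 substrate, 4 hr RT; NaOH stop, 30 min RT; read Ex 540/Em 590.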
Background: Quantitative high-throughput screening tests each substance at several concentrations.
`O=C(O)COCCN1CCN(C(c2ccccc2)c2ccc(Cl)cc2)CC1` (stereo unspecified): the Potency entry was “inactive”.
Same read-out and setting: to `CCN(CC)CCCC(C)Nc1ccnc2cc(Cl)ccc12` (stereo unspecified) belongs “inactive”; to `Nc1ncnc2nc(-c3ccc(N4CCOCC4)nc3)cc(-c3cccc(Br)c3)c12`, “inactive”.
For `CNC[C@H](O)c1cccc(O)c1`, the Potency result is “inactive”.
As to `Cc1cn[nH]c1`, the Potency result was “inactive”.
`CC(C)(Sc1ccc(CCN(CCCCC2CCCCC2)C(=O)NC2CCCCC2)cc1)C(=O)O`: the Potency was 79.4 µM (active).
Still for that read-out and setting: to `O=C1CCC(N2C(=O)c3ccccc3C2=O)C(=O)N1` (stereo unspecified) belongs “inactive”; to `CC(C)(C)NCC(O)c1ccc(O)c(CO)c1` (stereo unspecified), “inactive”; to `Cc1ccc(N(CC2=NCCN2)c2cccc(O)c2)cc1`, “inactive”.
Same read-out and setting: to `CCn1cc(C(=O)O)c(=O)c2cc(F)c(N3CCNC(C)C3)c(F)c21` (stereo unspecified) belongs “inactive”; to `CN1CCN(CCCN2c3ccccc3Sc3ccc(C(F)(F)F)cc32)CC1`, “inactive”; to `NC(=O)c1cnccn1`, “inactive”.
The same measure, in the same setting: to `N=c1nc(N2CCCCC2)cc(N)n1O` belongs “inactive”.

Tested on in the next test: not listed separately
Nature of the test: Primary qHTS for inhibitors of La Crosse Virus (LACV) - induced cell death in SH-SY5Y cells (AID 1508616).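 Further: top concentration of the series differs between compounds; higher means more rescue of cells from virus-induced death.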 The settings on record: SH-SY5Y LACV cytopathicity rescue, ATP luminescence, 6 d; series mostly up to 4.29 µM. Put shortly: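 Cytopathicity rescue screen: compounds pinned onto SH-SY5Y cells, which are then infected with LACV (MOI 0.01) and held 6 days at 37C. Percent activity is scaled between infected DMSO control and uninfected DMSO control.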
For the molecule `CCCc1nc2c(C)cc(-c3nc4ccccc4n3C)cc2n1Cc1ccc(-c2ccccc2C(=O)O)cc1`, the call was inactive.
On to `Clc1ccc(Nc2nnc(Cc3ccncc3)c3ccccc23)cc1`, for which the molecule was classed as inactive.
In the case of `C[C@]12CCC(=O)C=C1CC[C@@H]1[C@@H]2[C@@H](O)C[C@@]2(C)[C@H]1CC[C@]2(O)C(=O)CO`, the molecule was classed as inactive.
Take `O=C(O)COCCN1CCN(C(c2ccccc2)c2ccc(Cl)cc2)CC1` (stereo unspecified): the call was inactive.
On the same count and under the same terms, the result for `CCN(CC)CCCC(C)Nc1ccnc2cc(Cl)ccc12` (stereo unspecified) reads “inactive”; that for `Cn1cnc2c(F)c(Nc3ccc(Br)cc3Cl)c(C(=O)NOCCO)cc21`, “inactive”.
The same measure, in the same setting: the result for `COc1ccc2nc(S(=O)Cc3ncc(C)c(OC)c3C)[nH]c2c1` (stereo unspecified) reads “inactive”; that for `Nc1ncnc2nc(-c3ccc(N4CCOCC4)nc3)cc(-c3cccc(Br)c3)c12`, “inactive”.
Still for that read-out and setting: to `Cc1c(C)c2c(c(C)c1O)CCC(C)(COc1ccc(CC3SC(=O)NC3=O)cc1)O2` (stereo unspecified) belongs “inactive”; to `Nc1nc2c(ncn2COCCO)c(=O)[nH]1`, “inactive”.
As to `CCCc1nn(C)c2c(=O)[nH]c(-c3cc(S(=O)(=O)N4CCN(C)CC4)ccc3OCC)nc12`, the molecule was classed as inactive.
The same measure, in the same setting: to `CNC[C@H](O)c1cccc(O)c1` belongs “inactive”.
The same measure, in the same setting: the result for `Cc1cn[nH]c1` reads “inactive”; that for `CC(C)(Sc1ccc(CCN(CCCCC2CCCCC2)C(=O)NC2CCCCC2)cc1)C(=O)O`, “inactive”; that for `Cc1ccc(-n2nc(C(C)(C)C)cc2NC(=O)Nc2ccc(OCCN3CCOCC3)c3ccccc23)cc1`, “inactive”.
Same read-out and setting: to `Cc1cnc(NC(=O)C2=C(O)c3ccccc3S(=O)(=O)N2C)s1` belongs “inactive”; to `O=C1CCC(N2C(=O)c3ccccc3C2=O)C(=O)N1` (stereo unspecified), “inactive”; to `CC(C)(C)NCC(O)c1ccc(O)c(CO)c1` (stereo unspecified), “inactive”.
As for `Cc1ccc(N(CC2=NCCN2)c2cccc(O)c2)cc1`, the molecule was classed as inactive.
Same read-out and setting: to `CC(c1cc2ccccc2s1)N(O)C(N)=O` (stereo unspecified) belongs “inactive”; to `CCn1cc(C(=O)O)c(=O)c2cc(F)c(N3CCNC(C)C3)c(F)c21` (stereo unspecified), “inactive”.
For the molecule `CCc1ccc(CCOc2ccc(CC3SC(=O)NC3=O)cc2)nc1` (stereo unspecified), the call was inactive.
On to `C#Cc1cccc(Nc2ncnc3cc(OCCOC)c(OCCOC)cc23)c1`, for which the molecule was classed as inactive.
Still for that read-out and setting: the result for `Cc1cc2c(C(C)C)c(O)c(O)c(C=O)c2c(O)c1-c1c(C)cc2c(C(C)C)c(O)c(O)c(C=O)c2c1O` reads “inactive”; that for `CN1CCN(CCCN2c3ccccc3Sc3ccc(C(F)(F)F)cc32)CC1`, “inactive”; that for `NC(=O)c1cnccn1`, “inactive”.
Regarding `N=c1nc(N2CCCCC2)cc(N)n1O`, the outcome was inactive.
On the same count and under the same terms, to `CCC(C)n1ncn(-c2ccc(N3CCN(c4ccc(OC[C@H]5CO[C@](Cn6cncn6)(c6ccc(Cl)cc6Cl)O5)cc4)CC3)cc2)c1=O` (stereo partly specified) belongs “inactive”.

The next test addresses Calcium and integrin-binding protein 1 (Homo sapiens) (UniProt Q99828). Nature of the test: Confirmatory qHTS for Identification of Calcium Integrin Binding Protein 1 (CIB1) Competitor (AID 1508617). Further: nearly all actives have a fitted effect of over 65% in size. Further: potency means the concentration at half of the fitted maximal effect. To be noted: CIB1 binding competition assay, biochemical qHTS; series mostly up to 114 µM. From the text:
Assay Provider: Ulhas P. Naik, PhD
Sidney Kimmel Medical College
Thomas Jefferson University, Philadelphia, PA
Primary function of platelets is to maintain hemostasis. At the site of vascular injury, platelets adhere to adhesive proteins such as collagen and von Willebrand factor. Adherent platelets are activated and generate soluble platelet agonists such as thrombin, ADP and thromboxane A2. Following exposure of circulating platelets to these agonists, results in platelet shape change, granule secretion and activation of platelet integrin alphaIIb-beta3. Ligand binding to activated integrin alphaIIb-beta3 triggers outside-in signaling, leading to platelet aggregation, stabilization of platelet plug, and clot retraction. Upon atherosclerotic plaque rupture also causes platelet plug formation, which underlies a number of cardiovascular diseases such as myocardial infraction and stroke. A number of anti-platelet drugs such as aspirin, clopidogrel, prasugrel, vorapaxar, and eptifibatide are currently available to prevent the thrombotic complications. However, these anti-platelet agents have several limitations including inherent variability in individual responses, developing resistance, and serious bleeding side effects. For these reasons they are not suitable for long-term protection. Based on the experiences with current anti-platelet drugs, it appears that the most useful therapeutic approach is to intersect the secondary responses such as integrin outside-in signaling or recruitment of platelets by TxA2 and secreted ADP. Compounds, which can largely preserve the primary hemostatic function of platelets but inhibit secondary response will be most desired therapeutic agents for treatment of cardiovascular disease.
CIB1 is a calcium integrin binding protein, which specifically interact with the alphaIIb subunit of integrin alphaIIb-beta3. Binding of CIB1 to alphaIIb regulates the outside-in signaling in platelets, which is needed for thrombus stabilization and thrombus growth. […] Therefore, we propose that discovery of a small molecule that can prevent the association of CIB1 and alphaIIb-beta3 will be a potential anti-platelet agent that can block the thrombus formation without undue effect on hemostasis.
To develop fluorescence polarization (FP) assay using fluorescently labeled alphaIIb peptide and CIB1 protein. Using FP assay characterize the binding affinity, competitive inhibition, and acceptable Z factor (0.5 to1) in order to perform the HTS to identify small molecule compound that can prevent CIB1 binding to platelet integrin alphaIIb-beta3. Active compounds were re-acquired and validated using confirmatory and counterscreens.
[1] […]
7; Detection; Ex 480/ Em 540; ViewLux Fluorescence Read […]
Take `COc1ccc2nc(S(=O)Cc3ncc(C)c(OC)c3C)[nH]c2c1` (stereo unspecified): the Potency was 39.8 µM (active).
Consider `O=C1CCCC2=C1C(c1[nH]ncc1Cl)N=C(Nc1nc3ccccc3o1)N2` (stereo unspecified), for which the Potency result was “inactive”.
Same read-out and setting: to `Cc1cc2c(C(C)C)c(O)c(O)c(C=O)c2c(O)c1-c1c(C)cc2c(C(C)C)c(O)c(O)c(C=O)c2c1O` belongs 3.16 µM (active) and 28.2 µM (active).

The next test has the same target. Nature of the test: Validation qHTS for Identification of Calcium Integrin Binding protein 1 (CIB1) Competitor (AID 1508618). Further: potency means the concentration at half of the fitted maximal effect. The settings on record: CIB1-GST / FITC-alphaIIb peptide fluorescence polarization; series mostly up to 114 µM. An outline of the steps:
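Fluorescence polarization with 1 uM CIB1-GST and 100 nM FITC-alphaIIb peptide in HEPES pH 7.4, NaCl, 5 mM CaCl2, Tween20. Compounds at up to 114 uM final, preincubated with protein 15 min; read after 15 min more at RT.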
As for `O=C(O)CCc1ccc(NCc2cccc(Oc3ccccc3)c2)cc1`, the Potency result was “inactive”.
Still for that read-out and setting: to `O=C(O)COCCN1CCN(C(c2ccccc2)c2ccc(Cl)cc2)CC1` (stereo unspecified) belongs “inactive”; to `Nc1nc2c(ncn2COCCO)c(=O)[nH]1`, “inactive”.
The same measure, in the same setting: the result for `CCCc1nn(C)c2c(=O)[nH]c(-c3cc(S(=O)(=O)N4CCN(C)CC4)ccc3OCC)nc12` reads “inactive”.
In the case of `Cc1cn[nH]c1`, the Potency result is “inactive”.
For `O=C1CCC(N2C(=O)c3ccccc3C2=O)C(=O)N1` (stereo unspecified), the Potency entry is “inactive”.
Turning to `CC(C)(C)NCC(O)c1ccc(O)c(CO)c1` (stereo unspecified), the Potency entry is “inactive”.
Same read-out and setting: the result for `CCn1cc(C(=O)O)c(=O)c2cc(F)c(N3CCNC(C)C3)c(F)c21` (stereo unspecified) reads “inactive”; that for `Cc1cc2c(C(C)C)c(O)c(O)c(C=O)c2c(O)c1-c1c(C)cc2c(C(C)C)c(O)c(O)c(C=O)c2c1O`, 22.4 µM (active).
Regarding `CS(=O)(=O)c1cccc(CNc2nc(Nc3ccc4c(c3)CCC(=O)N4)ncc2C(F)(F)F)c1`, the Potency result is “inactive”.
Same read-out and setting: to `CCc1cncnc1N1CCN(Cc2nc3ccc(C(F)(F)F)cc3[nH]2)CC1` belongs “inactive”; to `NC(=O)c1cnccn1`, “inactive”.
